In PubChem BioAssay (Tox21):
Inconclusive results are not listed. Calls of active or inactive are those of the source. Unless noted, calls follow the shape of the dose curve; as a rule, active = well fitted curve in the direction sought with a large enough effect in the repeat runs; inconclusive = weak or mixed curves; inactive = no such curve, though single readings can be large; an effect the other way counts as inactive or inconclusive.

What was measured:
[1] = qHTS assay to test for compound auto fluorescence at 535 nm (green) in HEK293 cells (AID 720680)
[2] = qHTS assay to test for compound auto fluorescence at 460 nm (blue) in HEK293 cell free culture (AID 720681)
Outline: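 Compounds were added to cell-free DMEM with 10% FBS and fluorescence read directly. The blue channel used 405 nm excitation and 460 nm emission, with triamterene as the reference fluorophore.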

[3] = qHTS assay to test for compound auto fluorescence at 535 nm (green) in HEK293 cell free culture (AID 720682)
Outline: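 Steps: dispense DMEM/10% FBS into empty wells; pin in compound or DMSO; measure fluorescence at 485/535 nm. Values are fluorescein equivalents.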

[4] = qHTS assay to test for compound auto fluorescence at 590 nm (red) in HEK293 cell free culture (AID 720683)
Outline: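 Cell-free wells of DMEM with 10% FBS received compound, and intrinsic fluorescence was read at excitation/emission 540/590 nm. Values expressed as equivalence to Rose Bengal sodium.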

[5] = qHTS assay to test for compound auto fluorescence at 590 nm (red) in HepG2 cell free culture (AID 720684)
Outline: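 Rose Bengal sodium served as the reference for red signal. Test compounds were dispensed into serum-containing MEM (10% FBS) without cells, and plates were read at 540/590 nm.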

[6] = qHTS assay to test for compound auto fluorescence at 535 nm (green) in HepG2 cell free culture (AID 720686)
[7] = qHTS assay to test for compound auto fluorescence at 460 nm (blue) in HepG2 cells (AID 720687)
Outline: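 HepG2 cells in MEM with 10% FBS, attached overnight at 37 C, were exposed to compound or DMSO for 1 hr at 37 C, 5% CO2. Blue fluorescence was read at 405/460 nm, with triamterene as reference fluorophore.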

[8] = molecular target: Glucocorticoid receptor (Homo sapiens) (UniProt P04150); experiment: qHTS assay to identify small molecule agonists of the glucocorticoid receptor (GR) signaling pathway (AID 720691; active = well fitted activation curve with a large enough effect in the signal ratio in the repeat runs, not every such curve was filed as active; the % refers to the signal ratio); conditions: GR-bla HeLa, beta-lactamase reporter ratio, 18 h; activation: at 62.4 µM (top of the series)
Sequence of Glucocorticoid receptor (Homo sapiens) (P04150 whole entry, looked up): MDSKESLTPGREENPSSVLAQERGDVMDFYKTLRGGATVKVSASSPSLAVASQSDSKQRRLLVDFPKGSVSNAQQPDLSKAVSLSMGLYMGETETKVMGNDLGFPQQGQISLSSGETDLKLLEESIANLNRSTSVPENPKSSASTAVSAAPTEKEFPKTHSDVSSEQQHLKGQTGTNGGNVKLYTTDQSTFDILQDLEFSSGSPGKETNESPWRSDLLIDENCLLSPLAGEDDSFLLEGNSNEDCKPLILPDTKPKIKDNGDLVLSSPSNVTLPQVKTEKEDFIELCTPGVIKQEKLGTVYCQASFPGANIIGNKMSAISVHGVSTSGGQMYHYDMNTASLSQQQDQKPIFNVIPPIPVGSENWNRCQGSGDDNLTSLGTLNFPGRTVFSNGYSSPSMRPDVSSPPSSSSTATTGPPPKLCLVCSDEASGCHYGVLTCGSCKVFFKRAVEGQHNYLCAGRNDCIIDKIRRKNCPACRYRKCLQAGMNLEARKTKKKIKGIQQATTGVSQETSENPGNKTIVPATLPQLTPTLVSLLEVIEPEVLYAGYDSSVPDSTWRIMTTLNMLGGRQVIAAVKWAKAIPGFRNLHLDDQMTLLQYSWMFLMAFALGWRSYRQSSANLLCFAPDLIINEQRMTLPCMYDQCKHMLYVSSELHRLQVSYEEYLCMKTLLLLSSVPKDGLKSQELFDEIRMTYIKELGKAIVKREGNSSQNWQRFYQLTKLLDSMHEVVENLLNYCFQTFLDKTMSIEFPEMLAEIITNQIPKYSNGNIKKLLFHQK
Outline: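 Measures GR pathway activation through a GRE-beta-lactamase reporter stably integrated in HeLa cells, with 18 h compound treatment at 37 C and fluorescence detection using a FRET substrate.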

[9] = molecular target: Glucocorticoid receptor (Homo sapiens) (UniProt P04150); experiment: qHTS assay to identify small molecule antagonists of the glucocorticoid receptor (GR) signaling pathway (AID 720692; active = well fitted inhibition curve with a large enough effect in the signal ratio in the repeat runs, not every such curve was filed as active; the % refers to the signal ratio)
Outline: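 Tox21 10K library screened in concentration-response for blockade of dexamethasone (5 nM final)-induced GRE-bla reporter activity in HeLa cells; 18 h treatment, fluorescence read.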

[10] = qHTS assay to identify small molecule antagonists of the glucocorticoid receptor (GR) signaling pathway - cell viability counter screen (AID 720693); also: nearly all actives have a fitted effect of over 55% in size
[11] = qHTS assay for identifying genotoxic compounds that show differential cytotoxicity against isogenic chicken DT40 cell lines with known DNA damage response pathways - Rev3 mutant cell line (AID 743014); also: nearly all actives have a fitted effect of over 55% in size
[12] = qHTS assay for identifying genotoxic compounds that show differential cytotoxicity against isogenic chicken DT40 cell lines with known DNA damage response pathways - Rad54/Ku70 mutant cell line (AID 743015); also: nearly all actives have a fitted effect of over 60% in size
[13] = qHTS assay to identify small molecule antagonists of the androgen receptor (AR) signaling pathway using the MDA cell line - cell viability counter screen (AID 743041; also: nearly all actives have a fitted effect of over 45% in size)
Outline: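 Cytotoxicity counter screen: MDA-kb2 AR-luc cells, compound + R1881, 16 h, 37C, 0% CO2; CellTiter-Fluor added at 15.5 h, fluorescence read after 30 min.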

[14] = qHTS assay for identifying genotoxic compounds that show differential cytotoxicity against isogenic chicken DT40 cell lines with known DNA damage response pathways - wild type cell line (AID 743012); also: nearly all actives have a fitted effect of over 60% in size
Outline: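 Endpoint: CellTiter-Glo luminescence, 30 min RT. Cells: wild type DT40, 300/well. Exposure: compounds in DMSO, 40 h, 37 C/5% CO2, after ~0.5 h pre-incubation.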

[15] = qHTS assay to identify small molecule antagonists of the androgen receptor (AR) signaling pathway - cell viability counter screen (AID 743033; also: nearly all actives have a fitted effect of over 45% in size)
[16] = molecular target: Androgen receptor (Homo sapiens) (UniProt P10275); experiment: qHTS assay to identify small molecule antagonists of the androgen receptor (AR) signaling pathway (AID 743035; active = well fitted inhibition curve with a large enough effect in the signal ratio in the repeat runs, not every such curve was filed as active; the % refers to the signal ratio)
Sequence of Androgen receptor (Homo sapiens) (P10275 whole entry, looked up): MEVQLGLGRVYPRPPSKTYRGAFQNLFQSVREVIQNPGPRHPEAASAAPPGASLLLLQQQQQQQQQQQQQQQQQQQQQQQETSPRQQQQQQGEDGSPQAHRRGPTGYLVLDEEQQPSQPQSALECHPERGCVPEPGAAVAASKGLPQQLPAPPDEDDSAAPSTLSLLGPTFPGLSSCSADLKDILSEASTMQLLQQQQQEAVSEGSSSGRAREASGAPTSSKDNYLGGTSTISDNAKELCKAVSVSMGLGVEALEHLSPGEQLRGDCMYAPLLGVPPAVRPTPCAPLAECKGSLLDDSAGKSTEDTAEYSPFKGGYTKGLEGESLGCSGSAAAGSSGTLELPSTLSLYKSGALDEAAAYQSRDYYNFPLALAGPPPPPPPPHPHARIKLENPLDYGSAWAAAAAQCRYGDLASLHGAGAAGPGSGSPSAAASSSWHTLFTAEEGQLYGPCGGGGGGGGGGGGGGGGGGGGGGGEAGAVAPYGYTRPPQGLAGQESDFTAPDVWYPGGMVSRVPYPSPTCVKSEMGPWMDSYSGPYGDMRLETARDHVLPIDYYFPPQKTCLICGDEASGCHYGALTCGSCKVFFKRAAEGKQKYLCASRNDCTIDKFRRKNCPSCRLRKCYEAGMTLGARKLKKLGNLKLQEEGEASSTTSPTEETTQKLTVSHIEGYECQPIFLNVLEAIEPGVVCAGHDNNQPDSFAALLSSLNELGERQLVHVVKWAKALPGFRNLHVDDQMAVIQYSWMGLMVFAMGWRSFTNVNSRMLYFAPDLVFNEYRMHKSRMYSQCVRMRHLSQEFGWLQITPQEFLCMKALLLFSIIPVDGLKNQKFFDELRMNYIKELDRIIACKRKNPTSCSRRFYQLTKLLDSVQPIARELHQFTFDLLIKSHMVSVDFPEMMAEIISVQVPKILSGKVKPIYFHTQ
Outline: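 R1881 agonist challenge of a HEK293 UAS-beta-lactamase AR reporter line in the presence of compound (16 h, 37C); signal taken as FRET fluorescence after 2 h with LiveBLAzer B/G substrate at room temperature.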

[17] = molecular target: Androgen receptor (Homo sapiens) (UniProt P10275); experiment: qHTS assay to identify small molecule agonists of the androgen receptor (AR) signaling pathway (AID 743036; active = well fitted activation curve with a large enough effect in the signal ratio in the repeat runs, with a control signal flat, not every such curve was filed as active; the % refers to the signal ratio)
Outline: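 Reporter line: GeneBLAzer AR-UAS-bla-GripTite (HEK293). Steps: plate cells, 4 h rest, add compounds, 16 h at 37C, add LiveBLAzer B/G substrate, 2 h at RT, read fluorescence.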

[18] = molecular target: Androgen receptor (Homo sapiens) (UniProt P10275); experiment: qHTS assay to identify small molecule agonists of the androgen receptor (AR) signaling pathway using the MDA cell line (AID 743040; also: nearly all actives have a fitted effect of over 20% in size)
Outline: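 Luciferase read-out, ONE-Glo, 30 min RT. Cells: MDA-kb2 AR-luc, MMTV promoter with AR and GR response elements. Compound exposure 16 h, 37C, 0% CO2, after 5 h pre-incubation. qHTS agonist mode.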

[19] = molecular target: Androgen receptor (Homo sapiens) (UniProt P10275); experiment: qHTS assay to identify small molecule antagonists of the androgen receptor (AR) signaling pathway using the MDA cell line (AID 743042; also: nearly all actives have a fitted effect of over 55% in size)
Outline: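 MDA-kb2 breast carcinoma cells carrying MMTV-luciferase (AR/GR responsive) were co-treated with compounds and the agonist R1881 for 16 h at 37C. Inhibition read as ONE-Glo luminescence; CellTiter-Fluor fluorescence measured in parallel for cytotoxicity.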

[20] = qHTS assay to test for compound auto fluorescence at 460 nm (blue) in HepG2 cell free culture (AID 720685)
Outline: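 Cell-free plates of MEM plus 10% FBS received 23 nL compound or DMSO vehicle; blue-channel (405/460 nm) intensity scored against triamterene as reference fluorophore.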

Measured: Potency

COc1ccc(C(=O)Nc2ccccc2CCC2CCCCN2C)cc1 (stereo not drawn)
inactive: [1] | [2] | [3] | [4] | [5] | [6] | [7] | [8] | [9] | [10] | [11] | [12] | [13]

CC(/C=C/C=C(\C)C(=O)O[C@@H]1O[C@H](CO[C@@H]2O[C@H](CO)[C@@H](O)[C@H](O)[C@H]2O)[C@@H](O)[C@H](O)[C@H]1O)=C\C=C\C=C(C)\C=C\C=C(/C)C(=O)O[C@@H]1O[C@H](CO[C@@H]2O[C@H](CO)[C@@H](O)[C@H](O)[C@H]2O)[C@@H](O)[C@H](O)[C@H]1O
inactive: [1] | [2] | [3] | [4] | [5] | [6] | [7] | [8] | [10] | [14] | [12] | [15] | [13]

O.O=C([O-])CC([S-])C(=O)[O-].[Au+].[Na+].[Na+] (stereo not drawn)
inactive: [1] | [2] | [3] | [4] | [5] | [6] | [7] | [8] | [9] | [10] | [14] | [11] | [12] | [15] | [13]

CC1(C)C2CC[C@]3(C)[C@H](C(=O)C=C4[C@@H]5C[C@@](C)(C(=O)O)CC[C@]5(C)CC[C@]43C)[C@@]2(C)CC[C@@H]1O[C@H]1O[C@H](C(=O)O)[C@@H](O)[C@H](O)[C@H]1O[C@@H]1O[C@H](C(=O)O)[C@@H](O)[C@H](O)[C@H]1O (stereo partly drawn)
inactive: [1] | [2] | [3] | [4] | [5] | [7] | [10] | [14] | [11] | [12] | [15] | [13]

N[C@@H](C(=O)N[C@@H]1C(=O)N2C(C(=O)O)=C(CSc3cn[nH]n3)CS[C@H]12)c1ccc(O)cc1
inactive: [1] | [2] | [3] | [4] | [5] | [6] | [7] | [8] | [9] | [10] | [14] | [12] | [15] | [16] | [17] | [18] | [13] | [19]

CCC(Oc1ccccc1)C(=O)N[C@@H]1C(=O)N2[C@@H]1SC(C)(C)[C@@H]2C(=O)O (stereo partly drawn)
inactive: [1] | [2] | [3] | [4] | [5] | [6] | [7] | [10] | [14] | [12] | [15] | [13]

CCCc1nc(C(C)(C)O)c(C(=O)OCc2oc(=O)oc2C)n1Cc1ccc(-c2ccccc2-c2nn[nH]n2)cc1
inactive: [1] | [2] | [3] | [4] | [5] | [20] | [10] | [14] | [11] | [15] | [13]

Cc1c(O)cc2c(c1C)O[C@](C)(CCC[C@H](C)CCC[C@H](C)CCCC(C)C)CC2
inactive: [1] | [2] | [3] | [4] | [5] | [6] | [7] | [8] | [9] | [10] | [14] | [12] | [15] | [13]
